# This is one part of the list. No count for the full screen is at hand.
# B1: HC1060 (peptide)
# chain: CASPLTTSQTAGNASASA
# B2: HC2339 (peptide)
# chain: CAEPPCHRPSAGNASASA
# B3: FS-829 (peptide)
# chain: CAMLYRHKKSAGNASASA
# B4: FS-414 (peptide)
# chain: CAEPGREKKSAGNASASA
# B5: HC1140 (peptide)
# chain: CARLHQWISSAGNASASA
# B6: FS-1651 (peptide)
# chain: CARLYREKKSAGNASASA
# B7: FS-157 (peptide)
# chain: CAEPKRIKKSAGNASASA
# B8: FS-615 (peptide)
# chain: CALSNRTMKSAGNASASA
# B9: FS-176 (peptide)
# chain: CALKARRKKSAGNASASA
# B10: FS-413 (peptide)
# chain: CAEKARKGKSAGNASASA
# B11: FS-803 (peptide)
# chain: CAIKCRTKKSAGNASASA
# B12: FS-717 (peptide)
# chain: CASFARIKKWAGNASASA
# B13: HC1458 (peptide)
# chain: CALYDVVTKLAGNASASA
# B14: HC1948 (peptide)
# chain: CAWCTTPCSGAGNASASA
# B15: HC2352 (peptide)
# chain: CAEVECHRPSAGNASASA
# B16: HC2427 (peptide)
# chain: CAFREVPCHRAGNASASA
# B17: HC387 (peptide)
# chain: CAPERLASCRAGNASASA
# B18: HC2017 (peptide)
# chain: CAVSCCSMSYAGNASASA
# B19: FS-434 (peptide)
# chain: CAGSHRRQRRAGNASASA
# B20: NG1 (peptide)
# chain: CASSNQLQRRAGNASASA
# B21: FS-45 (peptide)
# chain: CAKRSRDARRAGNASASA
# B22: FS-743 (peptide)
# chain: CAAISRRQRRAGNASASA
# B23: HC1581 (peptide)
# chain: CAARMILMTHAGNASASA
# B24: HC931 (peptide)
# chain: CAAYMNTPGLAGNASASA
# B25: HC1719 (peptide)
# chain: CAMEPCSQHLAGNASASA
# B26: EK1 (peptide)
# chain: CAGDDDDKAGAGNASASA
# B27: FS-2333 (peptide)
# chain: CARGKRSCHAAGNASASA
# B28: FS-83 (peptide)
# chain: CARGSRFSKSAGNASASA
# B29: FS-2932 (peptide)
# chain: CARGIRPVGRAGNASASA
# B30: FS-1951 (peptide)
# chain: CARGKRSAGPAGNASASA
# B31: FS-3250 (peptide)
# chain: CARGQRSVKAAGNASASA
# B32: FS-2672 (peptide)
# chain: CARGKRSPKSAGNASASA
# B33: FS-3188 (peptide)
# chain: CARGKRLDGPAGNASASA
# B34: FS-2934 (peptide)
# chain: CARGKRFSQSAGNASASA
# B35: HC2472 (peptide)
# chain: CAETPCSAHLAGNASASA
# B36: HC526 (peptide)
# chain: CAVCSCLWMMAGNASASA
# B37: FS-2560 (peptide)
# chain: CARKKKLVSTAGNASASA
# B38: FS-1717 (peptide)
# chain: CARHRRSLRLAGNASASA
# B39: FS-2145 (peptide)
# chain: CARHRRGQETAGNASASA
# B40: FS-2146 (peptide)
# chain: CARHRRRGSPAGNASASA
# B41: FS-2155 (peptide)
# chain: CARKKRNGLTAGNASASA
# B42: FS-2946 (peptide)
# chain: CARHRRMLTPAGNASASA
# B43: FS-2943 (peptide)
# chain: CARHRRALDTAGNASASA
# B44: FS-2423 (peptide)
# chain: CARKKKTEGTAGNASASA
# B45: FS-2556 (peptide)
# chain: CARHRRYKALAGNASASA
# B46: FS-2492 (peptide)
# chain: CARHRRVNGTAGNASASA
# B47: FS-3256 (peptide)
# chain: CARHRRLLSIAGNASASA
# Target: furin, P09958
# Experiment: furin cleavage Z-score vs untreated control; higher = more cleavage, active = 3.5 or more, inactive = 1 or less, 8 variable residues between constant flanks
# Summary of the method: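 In 50 mM HEPES pH 7.5 with CaCl2 and NaCl, purified furin was incubated with bead-anchored 8-mer peptide–cDNA fusions at 1:10 enzyme:substrate in 0.01 ml. Incubation times were 7.5, 15 and 30 min. DNA set free by cleavage was adapter-tagged by PCR and sequenced, with read counts taken as abundance. Log counts relative to furin-free reactions, after lowess adjustment and median absolute deviation scaling, form the cleavage Z-score.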
# furin, P09958, sequence (P09958 whole entry): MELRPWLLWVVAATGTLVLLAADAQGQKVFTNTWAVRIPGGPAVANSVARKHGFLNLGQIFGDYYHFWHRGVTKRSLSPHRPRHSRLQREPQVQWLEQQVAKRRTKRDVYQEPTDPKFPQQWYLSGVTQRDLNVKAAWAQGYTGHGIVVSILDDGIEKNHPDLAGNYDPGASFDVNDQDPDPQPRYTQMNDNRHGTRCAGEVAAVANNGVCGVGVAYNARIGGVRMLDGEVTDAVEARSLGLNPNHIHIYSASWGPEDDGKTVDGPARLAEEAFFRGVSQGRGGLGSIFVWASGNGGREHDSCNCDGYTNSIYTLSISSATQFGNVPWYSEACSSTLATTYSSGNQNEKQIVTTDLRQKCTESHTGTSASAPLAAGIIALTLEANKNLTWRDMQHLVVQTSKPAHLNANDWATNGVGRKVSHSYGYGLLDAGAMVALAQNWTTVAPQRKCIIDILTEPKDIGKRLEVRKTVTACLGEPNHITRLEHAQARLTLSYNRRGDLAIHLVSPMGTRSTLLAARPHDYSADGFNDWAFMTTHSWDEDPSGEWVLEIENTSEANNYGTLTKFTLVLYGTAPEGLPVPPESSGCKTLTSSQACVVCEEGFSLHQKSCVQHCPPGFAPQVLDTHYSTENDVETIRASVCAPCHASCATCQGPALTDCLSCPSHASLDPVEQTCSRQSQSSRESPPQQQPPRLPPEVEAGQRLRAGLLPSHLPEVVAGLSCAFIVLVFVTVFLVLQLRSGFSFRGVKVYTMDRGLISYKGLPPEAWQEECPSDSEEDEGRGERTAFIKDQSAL
Sequence,furin cleavage Z-score (7.5 min),furin cleavage Z-score (15 min),furin cleavage Z-score (30 min)
B1,0.0213 (inactive),-0.739 (inactive),0.362 (inactive)
B2,0.111 (inactive),-0.455 (inactive),-0.0572 (inactive)
B3,0.949 (inactive),1.65,1.42
B4,-0.759 (inactive),0.432 (inactive),-0.848 (inactive)
B5,0.126 (inactive),-1.75 (inactive),-1.83 (inactive)
B6,0.828 (inactive),2.77,3.88 (active)
B7,3.63 (active),4.2 (active),3.26
B8,1.04,-0.454 (inactive),0.561 (inactive)
B9,7.34 (active),8.84 (active),7.56 (active)
B10,-1.2 (inactive),-1.61 (inactive),-0.85 (inactive)
B11,1.77,4.04 (active),3.26
B12,-0.31 (inactive),-0.161 (inactive),1.88
B13,0.188 (inactive),0.0294 (inactive),-0.805 (inactive)
B14,1.23,0.244 (inactive),1.72
B15,1.1,0.203 (inactive),0.236 (inactive)
B16,0.22 (inactive),0.297 (inactive),0.623 (inactive)
B17,-0.263 (inactive),0.599 (inactive),1.53
B18,0.592 (inactive),-0.576 (inactive),1.57
B19,9.09 (active),10.6 (active),8.98 (active)
B20,0.397 (inactive),2.01,-0.568 (inactive)
B21,1.61,-0.052 (inactive),2.16
B22,6.03 (active),8.53 (active),7.79 (active)
B23,-0.255 (inactive),-1.76 (inactive),-1.15 (inactive)
B24,-0.513 (inactive),-1.08 (inactive),0.157 (inactive)

Sequence,furin cleavage Z-score (7.5 min),furin cleavage Z-score (15 min),furin cleavage Z-score (30 min)
B25,2.46,0.794 (inactive),2.77
B26,-2.21 (inactive),-1.96 (inactive),0.274 (inactive)
B27,5.25 (active),5.05 (active),5.61 (active)
B28,-0.0204 (inactive),-0.301 (inactive),0.871 (inactive)
B29,-0.929 (inactive),-0.4 (inactive),0.111 (inactive)
B30,11.6 (active),13.8 (active),9.13 (active)
B31,0.885 (inactive),-0.415 (inactive),1.5
B32,11.3 (active),11 (active),9.78 (active)
B33,0.0707 (inactive),0.484 (inactive),-0.699 (inactive)
B34,0.749 (inactive),2.29,2
B35,-0.0785 (inactive),-0.846 (inactive),-1.94 (inactive)
B36,-0.293 (inactive),-0.986 (inactive),-0.164 (inactive)
B37,-1.01 (inactive),-1.81 (inactive),-1.46 (inactive)
B38,6.94 (active),6.95 (active),9.37 (active)
B39,0.466 (inactive),0.563 (inactive),2.26
B40,0.761 (inactive),1.81,1.39
B41,5.12 (active),6.11 (active),6.82 (active)
B42,5.72 (active),9.34 (active),8.35 (active)
B43,5.7 (active),5.62 (active),5.06 (active)
B44,-1.18 (inactive),0.416 (inactive),0.176 (inactive)
B45,-0.784 (inactive),-0.33 (inactive),3.08
B46,0.115 (inactive),-0.477 (inactive),-0.55 (inactive)
B47,-0.899 (inactive),-0.261 (inactive),-0.784 (inactive)
